Where “and” joins values, the source holds several entries; their conditions need not be identical. Identical values can stand only once. The whole screen tested about 5,500 compounds, of which about 2,000 (36%) were called active. Another 18% or so got no clear call; they are omitted. The list shows a part of the results. A number with no mark means an inactive call. No stated cut-off is given here; in the data, active means normalized growth mostly below about 0.91 (no sharp cut-off); inconclusive means no clear call, values can overlap the other calls; inactive means mostly above about 0.92.
Experiment: chemical genetic growth profiling, strain panel (AID 1159580);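 further: tested at 20 µM; growth read once vehicle control cultures reached saturation at 30 °C; 1 = growth at the plate median or of vehicle wells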
Details: S. cerevisiae deletion strains, growth OD

O=C1C=C2C(=CCOC2O)O1 (stereo unspecified)
normalized growth (locus YAL013W, strain DEP1, stronger effect = lower value): 0.922 | normalized growth (locus YAL021C, strain ccr4, stronger effect = lower value): 0.679 (active) | normalized growth (locus YAL026C, strain drs2, stronger effect = lower value): 0.644 (active) | normalized growth (locus YAL030W, strain snc1, stronger effect = lower value): 0.781 (active) | normalized growth (locus YBL061C, strain skt5, stronger effect = lower value): 0.796 (active) | normalized growth (locus YBR009C, strain hhf1, stronger effect = lower value): 0.71 (active) | normalized growth (locus YBR021W, strain FUR4, stronger effect = lower value): 0.762 (active) | normalized growth (locus YBR023C, strain chs3, stronger effect = lower value): 0.784 (active) | normalized growth (locus YBR171W, strain sec66, stronger effect = lower value): 0.672 (active) | normalized growth (locus YBR229C, strain ROT2, stronger effect = lower value): 0.991 | normalized growth (locus YBR231C, strain swc5, stronger effect = lower value): 0.73 (active) | normalized growth (locus YBR279W, strain paf1, stronger effect = lower value): 0.78 (active) | normalized growth (locus YCL011C, strain gbp2, stronger effect = lower value): 0.759 (active) | normalized growth (locus YCL016C, strain dcc1, stronger effect = lower value): 0.73 (active) | normalized growth (locus YCL029C, strain bik1, stronger effect = lower value): 0.913 | normalized growth (locus YCL069W, strain vba3, stronger effect = lower value): 0.752 (active) | normalized growth (locus YCR088W, strain abp1, stronger effect = lower value): 0.792 (active) | normalized growth (locus YDL005C, strain med2, stronger effect = lower value): 0.881 (active) | normalized growth (locus YDL035C, strain GPR1, stronger effect = lower value): 0.776 (active) | normalized growth (locus YDL040C, strain nat1, stronger effect = lower value): 0.887 (active) | normalized growth (locus YDL074C, strain BRE1, stronger effect = lower value): 0.678 (active) | normalized growth (locus YDL101C, strain DUN1, stronger effect = lower value): 0.851 (active) | normalized growth (locus YDL134C, strain PPH21, stronger effect = lower value): 0.9 | normalized growth (locus YDL185W, strain tfp1, stronger effect = lower value): 0.789 (active) | normalized growth (locus YDL192W, strain arf1, stronger effect = lower value): 0.789 (active) | normalized growth (locus YDR001C, strain nth1, stronger effect = lower value): 0.846 (active) | normalized growth (locus YDR069C, strain doa4, stronger effect = lower value): 0.652 (active) | normalized growth (locus YDR101C, strain arx1, stronger effect = lower value): 0.8 (active) | normalized growth (locus YDR137W, strain rgp1, stronger effect = lower value): 0.335 (active) | normalized growth (locus YDR150W, strain NUM1, stronger effect = lower value): 0.831 (active) | normalized growth (locus YDR159W, strain sac3, stronger effect = lower value): 0.847 (active) | normalized growth (locus YDR162C, strain NBP2, stronger effect = lower value): 0.258 (active) | normalized growth (locus YDR195W, strain ref2): 0.927 | normalized growth (locus YDR297W, strain sur2, stronger effect = lower value): 0.797 (active) | normalized growth (locus YDR318W, strain mcm21, stronger effect = lower value): 0.793 (active) | normalized growth (locus YDR334W, strain swr1, stronger effect = lower value): 0.845 (active) | normalized growth (locus YDR335W, strain msn5, stronger effect = lower value): 0.698 (active) | normalized growth (locus YDR388W, stronger effect = lower value): 0.864 (active) | normalized growth (locus YDR392W, strain spt3, stronger effect = lower value): 0.555 (active) | normalized growth (locus YDR502C, strain sam2, stronger effect = lower value): 0.763 (active) | normalized growth (locus YEL003W, strain gim4, stronger effect = lower value): 0.659 (active) | normalized growth (locus YEL037C, strain rad23, stronger effect = lower value): 0.82 (active) | normalized growth (locus YEL061C, strain CIN8 (second series), stronger effect = lower value): 0.759 (active) | normalized growth (locus YEL061C, strain CIN8, stronger effect = lower value): 0.848 (active) | normalized growth (locus YER015W, strain faa2, stronger effect = lower value): 0.635 (active) | normalized growth (locus YER016W, strain bim1, stronger effect = lower value): 0.833 (active) | normalized growth (locus YER110C, stronger effect = lower value): 0.597 (active) | normalized growth (locus YER111C, strain swi4, stronger effect = lower value): 0.938 | normalized growth (locus YER155C, strain BEM2 (second series), stronger effect = lower value): 0.303 (active) | normalized growth (locus YER155C, strain BEM2, stronger effect = lower value): 0.962 | normalized growth (locus YER167W, strain BCK2, stronger effect = lower value): 0.795 (active) | normalized growth (locus YFR010W, strain ubp6, stronger effect = lower value): 0.613 (active) | normalized growth (locus YGL078C, strain dbp3, stronger effect = lower value): 0.869 (active) | normalized growth (locus YGL086W, strain mad1, stronger effect = lower value): 0.806 (active) | normalized growth (locus YGL167C, strain pmr1, stronger effect = lower value): 0.846 (active) | normalized growth (locus YGL173C, strain kem1, stronger effect = lower value): 0.707 (active) | normalized growth (locus YGL227W, strain vid30, stronger effect = lower value): 0.843 (active) | normalized growth (locus YGL240W, strain doc1, stronger effect = lower value): 0.487 (active) | normalized growth (locus YGL248W, strain PDE1, stronger effect = lower value): 0.883 (active) | normalized growth (locus YGL253W, strain hxk2, stronger effect = lower value): 0.657 (active) | normalized growth (locus YGR078C, strain PAC10, stronger effect = lower value): 0.702 (active) | normalized growth (locus YGR135W, strain pre9, stronger effect = lower value): 0.784 (active) | normalized growth (locus YGR229C, strain SMI1, stronger effect = lower value): 0.366 (active) | normalized growth (locus YGR252W, strain gcn5, stronger effect = lower value): 0.462 (active) | normalized growth (locus YHR013C, strain ard1, stronger effect = lower value): 0.589 (active) | normalized growth (locus YHR027C, strain rpn1, stronger effect = lower value): 0.71 (active) | normalized growth (locus YHR030C, strain SLT2, stronger effect = lower value): 0.9 (active) and 0.845 (active) | normalized growth (locus YHR079C, strain IRE1 (second series), stronger effect = lower value): 0.858 (active) | normalized growth (locus YHR079C, strain IRE1, stronger effect = lower value): 0.84 (active) | normalized growth (locus YHR094C, strain hxt1, stronger effect = lower value): 0.948 | normalized growth (locus YHR129C, strain ARP1, stronger effect = lower value): 0.855 (active) | normalized growth (locus YHR142W, strain chs7, stronger effect = lower value): 0.684 (active) | normalized growth (locus YHR200W, strain rpn10, stronger effect = lower value): 0.91 (active) | normalized growth (locus YIL066C, strain RNR3, stronger effect = lower value): 0.776 (active) | normalized growth (locus YIL073C, strain SPO22, stronger effect = lower value): 0.5 (active) | normalized growth (locus YIL125W, strain kgd1, stronger effect = lower value): 0.886 (active) | normalized growth (locus YIR030C, strain dcg1, stronger effect = lower value): 0.911 (active) | normalized growth (locus YJL092W, strain hpr5, stronger effect = lower value): 0.744 (active) | normalized growth (locus YJL095W, strain BCK1 (second series), stronger effect = lower value): 0.833 (active) | normalized growth (locus YJL095W, strain BCK1, stronger effect = lower value): 0.795 (active) and 0.859 (active) | normalized growth (locus YJL115W, strain asf1, stronger effect = lower value): 0.961 | normalized growth (locus YJL129C, strain trk1, stronger effect = lower value): 0.769 (active) | normalized growth (locus YJL134W, strain LCB3, stronger effect = lower value): 0.961 | normalized growth (locus YJL154C, strain vps35, stronger effect = lower value): 0.859 (active) | normalized growth (locus YJL164C, strain tpk1, stronger effect = lower value): 0.757 (active) | normalized growth (locus YJL166W, strain qcr8, stronger effect = lower value): 0.667 (active) | normalized growth (locus YJL168C, strain set2, stronger effect = lower value): 0.939 | normalized growth (locus YJL187C, strain SWE1 (second series), stronger effect = lower value): 0.829 (active) | normalized growth (locus YJR043C, strain POL32, stronger effect = lower value): 0.882 | normalized growth (locus YJR066W, strain TOR1, stronger effect = lower value): 0.831 | normalized growth (locus YJR075W, strain HOC1, stronger effect = lower value): 0.805 (active)

From PubChem BioAssay AID1159580 (chemical genetic matrix, 2015)
